These results are taken from PubChem BioAssay AID894 (National Center for Advancing Translational Sciences (NCATS), 2007).

Molecules are shown by their SMILES. In all, about 150,000 compounds went through this assay and about 6,500 (4.3%) were called active. Inconclusive results (about 12%) are left out. Calls follow the shape of the dose curve; as a rule, active = well fitted inhibition curve with a large enough effect (not every such curve was filed as active); inconclusive = small, poorly fitted or top-dose-only effect, or another doubt; inactive = no such curve, though single readings can be large or run the other way. The sample as a whole holds a higher share of actives than the screen did.
% is scaled to controls: 0 for no effect and ±100 for the full control effect; potency is read from the fitted curve at half-maximal effect.

15-hydroxyprostaglandin dehydrogenase [NAD(+)] (Homo sapiens), sequence (P15428 whole entry, looked up): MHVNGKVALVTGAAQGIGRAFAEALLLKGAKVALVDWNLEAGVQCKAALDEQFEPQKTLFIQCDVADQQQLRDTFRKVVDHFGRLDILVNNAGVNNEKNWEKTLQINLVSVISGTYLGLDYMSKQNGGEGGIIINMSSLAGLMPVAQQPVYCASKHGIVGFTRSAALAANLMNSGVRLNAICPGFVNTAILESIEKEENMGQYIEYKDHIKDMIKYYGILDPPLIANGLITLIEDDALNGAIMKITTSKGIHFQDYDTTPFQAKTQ

The experiment deals with 15-hydroxyprostaglandin dehydrogenase [NAD(+)] (Homo sapiens) (UniProt P15428). Description: qHTS Assay for Inhibitors of HPGD (15-Hydroxyprostaglandin Dehydrogenase). The note with it: purified HPGD, NADH fluorescence kinetic, PGE2 substrate; activity change, negative = inhibition: stronger effect = lower value. The method in brief:
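NADH formation kinetics: reaction with 30 uM PGE2 and 1 mM NAD+ (final), 20 nM enzyme, Tris-HCl pH 8 with Tween 20, after 15 min compound preincubation at room temperature. Fluorescence change, last versus first of five reads.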
(Quantitative high-throughput screening tests each substance at several concentrations.)
On to `Cc1cc(C)cc(Oc2nc3c(C)cccn3c(=O)c2/C=C(\C#N)C(=O)NC2CCS(=O)(=O)C2)c1` (centres undefined), for which the activity change, negative = inhibition was -10.8% (inactive).
Same read-out and setting: then `Cc1ccc(S(=O)(=O)N(C)CC(=O)N2CCc3ccccc32)cc1`, with -3.12% (inactive); and `Cc1ccc(NC(=S)NCc2ccccc2Cl)c(C)c1`, with -27.2% (inactive).
On the same count and under the same terms, as for `C=CCN1c2ccccc2[C@]23C[C@@H](C(=O)OC)N(S(=O)(=O)c4ccc([N+](=O)[O-])cc4)C2=NC(C(=O)OC)=C(C(=O)OC)[C@H]13`, the figure is -18.4% (inactive).
Take `O=C(CCCOc1ccccc1)NCc1ccco1`: the Potency is 12.6 µM (active).
On to `Cc1cccc(C(=O)N2CCCN(C(=O)c3cccc(C)c3)CC2)c1`, for which the activity change, negative = inhibition is 4.89% (inactive).
Take `CCOc1ncccc1C(=O)N(CC)CC(=O)Nc1ccc(NC(C)=O)cc1`: the activity change, negative = inhibition was -1.26% (inactive).
In the case of `CCOc1ccc2cc(C#N)c(SCC(=O)OC)nc2c1`, the activity change, negative = inhibition was -15% (inactive).
Still for that read-out and setting: then `Cc1ccsc1C(=O)N/N=C/c1ccc([N+](=O)[O-])cc1`, with -12.4% (inactive).
`COc1ccccc1C1SCCN1C(=O)c1ccc([N+](=O)[O-])cc1` (centres undefined): the activity change, negative = inhibition is -2.04% (inactive).
Turning to `Oc1ccccc1/C=N/n1c(-c2cccs2)n[nH]c1=S`, the Potency was 2.51 µM (active).
For the compound `CCOC(=O)c1csc(NC(=O)Nc2cccc(OC)c2)n1`, the activity change, negative = inhibition is -6.02% (inactive).
On to `COc1cccc(/C=N/Nc2ncc(C(F)(F)F)cc2Cl)c1O`, for which the activity change, negative = inhibition was -13.5% (inactive).
Take `NC(=O)c1c(NC(=O)CSc2nnc(-c3ccco3)n2N)sc2c1CCCC2`: the Potency is 14.1 µM (active).
`COCCOC(=O)c1sc(=S)n(CCOC)c1N`: the Potency is 28.2 µM (active).
With `CCN(CC)CCNCc1ccc(OCc2ccc(Cl)nc2)c(OC)c1`, the activity change, negative = inhibition was -2.75% (inactive).
Take `COc1ccc(-c2nc3c(c4c2C[C@H](c2ccccc2)OC4)CN(S(=O)(=O)c2c(C)noc2C)CC3)c(C)c1`: the activity change, negative = inhibition is -1.95% (inactive).
The same measure, in the same setting: then `CCN(CC)C(=O)c1sc(NC(=O)c2ccco2)c(C#N)c1C`, with -18.8% (inactive).
The same measure, in the same setting: as for `CCn1ncc(Br)c1C(=O)Nc1cc(C)ccc1F`, the figure is 0.199% (inactive); as for `CN(C)C(CNC(=O)CCCOc1ccccc1)c1ccco1` (centres undefined), -16.9% (inactive); as for `CCc1ccccc1NC(=O)CN(C)C(=O)COc1ccc(C)nc1[N+](=O)[O-]`, -2.83% (inactive).
As for `CCOC(=O)c1c(C)[nH]c(C(=O)COc2ccc3c(c2)OCO3)c1C`, the activity change, negative = inhibition was -6.28% (inactive).
Same read-out and setting: then `COc1cc(C(=O)NNC(=O)c2ccc(S(=O)(=O)N3CCCCC3)cc2)cc(OC)c1OC`, with 5.41% (inactive).
As for `COc1ccc(N(C(=O)c2cccnc2)S(=O)(=O)c2ccc3c(c2)n(C)c(=O)n3C)cc1`, the activity change, negative = inhibition is -4.39% (inactive).
On to `COc1ccc(OC(C)C(=O)NCCc2nc3ccccc3[nH]2)cc1` (centres undefined), for which the activity change, negative = inhibition is -0.239% (inactive).
The same measure, in the same setting: as for `CCCCN1C(=O)CCC(C(=O)O)C1c1ccc(OC)cc1` (centres undefined), the figure is -3.29% (inactive); as for `CCOc1cc(/C=N/O)ccc1OCc1ccccc1F`, -1.63% (inactive); as for `O=C(COC(=O)Cc1ccc(Br)cc1)Nc1c(F)c(F)c(F)c(F)c1F`, -9.95% (inactive).
Turning to `Cc1ccc(C(c2nnnn2CS(=O)(=O)c2ccc(C)cc2)N2CCC(C(N)=O)CC2)cc1` (centres undefined), the activity change, negative = inhibition is -7.21% (inactive).
Same read-out and setting: as for `O=C(NCC1CCCO1)c1ccc2ccccc2n1` (centres undefined), the figure is -27.3% (inactive); as for `COc1ccc(C2CC(c3ccccc3)=NN2C(=O)CSc2nccc(=O)[nH]2)cc1` (centres undefined), -5.74% (inactive).
The same measure, in the same setting: as for `O=C(Nn1c(SCc2ccc([N+](=O)[O-])cc2)nc2ccccc2c1=O)c1ccc(F)cc1`, the figure is -26.2% (inactive).
For the compound `CCOc1ccc(-c2n[nH]c(=S)n2/N=C/c2cc3c(cc2[N+](=O)[O-])OCO3)cc1`, the Potency was 3.55 µM (active).
Consider `O=C(O)c1cccc(S(=O)(=O)NCCO)c1`, for which the activity change, negative = inhibition was -3.87% (inactive).
Same read-out and setting: as for `CONc1nc2nonc2nc1NOC`, the figure is -6.28% (inactive); as for `O=C(O)C1CC=CCC1C(=O)Nc1ccccc1C(=O)N1CCN(c2ccccc2)CC1` (centres undefined), -1.15% (inactive).
On the same count and under the same terms, as for `Cc1c(NS(=O)(=O)c2ccc(NC3CCCC3)c([N+](=O)[O-])c2)c(=O)n(-c2ccccc2)n1C`, the figure is -7.49% (inactive).
As for `COc1ccc([N+](=O)[O-])cc1N(CC(O)Cn1nnc2ccccc21)S(=O)(=O)c1ccc(C)cc1` (centres undefined), the Potency was 28.2 µM (active).
Turning to `CC1CCCCN1S(=O)(=O)c1ccc(S(=O)(=O)N(CC(=O)Nc2ccccc2)Cc2cccs2)cc1` (centres undefined), the activity change, negative = inhibition was -10.3% (inactive).
As to `COC(=O)c1cccc(-n2[nH]nnc2=S)c1`, the Potency was 28.2 µM (active).
Turning to `O=C(CSc1nnc2scc(-c3ccc(F)cc3)n12)NCc1ccco1`, the activity change, negative = inhibition was -3.23% (inactive).
Same read-out and setting: as for `Cc1cc(C)nc(SCc2ccccc2C#N)n1`, the figure is -12.7% (inactive); as for `N#Cc1c(NC(=O)c2ccc(N3CCOCC3)c([N+](=O)[O-])c2)sc2c1CCCC2`, -10.9% (inactive); as for `NS(=O)(=O)c1ccc(CNC(=O)c2ccc(Cl)cc2[N+](=O)[O-])cc1`, -16.4% (inactive).
Take `C/C(=C/C(=O)N1CCN(C)CC1)C(=O)O`: the activity change, negative = inhibition was 4.4% (inactive).
As to `Cc1ccc(NC(=O)N2CCC(c3nc4c(nnn4Cc4c(F)cccc4Cl)c(=O)[nH]3)CC2)cc1`, the Potency was 12.6 µM (active).
For the compound `Cc1nc2ccc(C(=O)N3CCSCC3)cc2s1`, the Potency was 1.58 µM (active).
In the case of `O=C(COC(=O)[C@H](Cc1ccccc1)NC(=O)c1cccs1)Nc1cc(F)ccc1F`, the activity change, negative = inhibition was 2.87% (inactive).
As for `CCn1c(CNc2ccc(OC)cc2)nnc1SCC(=O)c1ccc(OC)cc1`, the Potency was 14.1 µM (active).
In the case of `COc1ccc(C(=O)O/N=C(\N)Cc2ccc(Cl)cc2Cl)cc1OC`, the activity change, negative = inhibition was -15.7% (inactive).
On the same count and under the same terms, then `Cc1ccccc1Nc1nc(N)nc(CSc2ccccc2)n1`, with -2.99% (inactive).
On the same count and under the same terms, as for `Cc1ccc(NC(=O)O[C@@H]2C(=O)c3cc(Br)ccc3O[C@H]2c2ccc3c(c2)OCO3)cc1Br`, the figure is -8.38% (inactive); as for `NS(=O)(=O)c1ccc(NC(=O)COC(=O)C2(c3ccc(F)cc3)CCCC2)cc1`, -17% (inactive).
In the case of `CN(CC(=O)Nc1ccc(S(=O)(=O)N2CCCC2)cc1)Cc1ccc(Cl)c(Cl)c1`, the activity change, negative = inhibition is -13.8% (inactive).
With `Cc1cccc(N2CCN(C(=O)/C=C/c3ccco3)CC2)c1C`, the activity change, negative = inhibition was -20.4% (inactive).
Still for that read-out and setting: as for `O=C(NCCc1ccccc1)c1ccc(NC2=NC3CS(=O)(=O)CC3S2)cc1` (centres undefined), the figure is -15.7% (inactive); as for `O=c1cc(CSc2ccccn2)nc(N2CCN(c3ccccc3)CC2)[nH]1`, -4.21% (inactive).
For the compound `Cn1c(-c2sc3cc(C(F)(F)F)cnc3c2-c2ccccc2)n[nH]c1=S`, the Potency is 31.6 µM (active).
As to `CC(C)OC(=O)c1cc(NC(=O)C2C3CCC(O3)C2C(=O)O)cc(C(=O)OC(C)C)c1` (centres undefined), the activity change, negative = inhibition was -13.2% (inactive).
For the compound `Cc1ccc(C(=O)c2c(NC(=O)c3ccccc3)sc(C)c2C)cc1`, the Potency was 14.1 µM (active).
`CC(C)(C)C1CCc2c(sc3nc(SCC(N)=O)nc(N)c23)C1` (centres undefined): the Potency was 28.2 µM (active).
Consider `Cc1nn(-c2ccccc2)c(Cl)c1C(=O)Nc1ccccc1`, for which the Potency was 14.1 µM (active).
`CNC(=S)N1CCN(c2ccccn2)CC1`: the activity change, negative = inhibition was -14% (inactive).
For `COc1ccc(CC(=O)Nc2cc(S(=O)(=O)N3CCCCC3)ccc2N2CCN(C)CC2)cc1`, the activity change, negative = inhibition was -7.18% (inactive).
`O=C(CC1NCCNC1=O)Nc1cc(Cl)cc(Cl)c1` (centres undefined): the activity change, negative = inhibition is -10.9% (inactive).
Still for that read-out and setting: then `O=C(Nc1ccc2nc3n(c(=O)c2c1)CCCCC3)c1ccccc1Cl`, with -20.5% (inactive); and `CC(=O)Nc1cccc(/C(C)=N/NC(=O)c2c(-c3ccccc3Cl)noc2C)c1`, with -6.16% (inactive); and `O=C(CNS(=O)(=O)c1ccccc1)NCC(=O)OCc1ccccc1F`, with 0.393% (inactive).
Take `Cc1cc(Br)ccc1SCC(=O)OCC(=O)NCc1ccc2c(c1)OCO2`: the Potency was 25.1 µM (active).
